The results in this text go back to PubChem BioAssay AID1159506 (National Center for Advancing Translational Sciences (NCATS), 2015).

In all, about 59,000 sequences were measured (the read-out: median about -0.00055, lowest 2% from about -2 on). Shown is part of a subset that was picked to be rich in the lowest values.

This assay in a line: Identification of proteins required for the processing of the EWS-FLI1 nascent transcript.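 Further: robust z of luciferase light less the median z of siRNAs with the same seed.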 The following applies: TC32 Ewing sarcoma NR0B1-luc vs CMV-luc (EWS-FLI1 target promoter against control promoter), 48 h; screened at 20 nM (by protocol). The method, boiled down: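 TC32 Ewing sarcoma cells carrying NR0B1-promoter or CMV-promoter luciferase reporters were reverse-transfected with single siRNAs at 20 nM, three per gene genome-wide. Luminescence was read after 48 h and normalized to non-targeting controls.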
UCUCUUUAAAGACUCCUCC against LPO: the seed-corrected z-score is 0.133.

UCUCUGCUCAAUGUUUUCU against LBH registered a seed-corrected z-score of -2.25.

Consider UUGCUAUCCAUGUAUAGCC against SLITRK1, for which the seed-corrected z-score is 0.475.

In turn, AGUAGAAAGACCAUGCUUG against TUBB2A showed a seed-corrected z-score of 0.712.

Sequence UUUGCAAUGACACGAAGCC against APOL4 registered a seed-corrected z-score of 0.249.

UUGCUGAACGCGAUGAUCU against PRDX2 returned a seed-corrected z-score of 0.201.

As to UCUGGUUCUUUGUAAAGGC against S100A11P1, the seed-corrected z-score was -2.25.

UAUCUUCUAAUGCAAUCCU against RTP2 came in with a seed-corrected z-score of 0.814.

Take UUCCCGUUCAUUUUGCAAC against ASZ1: the seed-corrected z-score was -0.283.

With UUGGGUGUCAGGAUCUCGU against MYH14, the seed-corrected z-score is -2.4.

With UACAUGGUAAUAACUUUUC against MARCKS, the seed-corrected z-score was -0.217.

UUAUCUUGCAGCAAAGCAC against LYZ yielded a seed-corrected z-score of -1.35.

With UCUCUUGCUUGGAGGAAGC against ZNF174, the seed-corrected z-score was 0.443.

ACCGUUUAAACUGAGACCC against FILIP1 registered a seed-corrected z-score of 1.11.

For the sequence UCAGCUGAUAUCUUGUUGC against UBOX5, the seed-corrected z-score worked out at 0.0283.

Turning to UAGUAUGAAAAUAGAAGUC against BTBD8, the seed-corrected z-score came out at 0.167.

UUCUUUAUUGAGUGCAUGG against KLK6 had a seed-corrected z-score of -1.38.

Take AAAGUUGCUAUGAAGCGAG against PSMA8: the seed-corrected z-score was -2.62.

UCUUGGUCAGGUUUCCUCG against MUSTN1 came in with a seed-corrected z-score of -0.107.

As for UACGUUAGGACGGCUCAGG against RLTPR, the seed-corrected z-score is -1.06.

With UUAGUGGUCAUGGGCUUCC against GTF2F1, the seed-corrected z-score was -0.176.

UAGUUGUCACCAUCCGUGC against DSE returned a seed-corrected z-score of -2.48.

As to AAGCCGAAAAUUGAUCUGC against GLDC, the seed-corrected z-score worked out at 0.214.

Consider AUAGGGAGCACUUGGGAGC against C20orf24, for which the seed-corrected z-score is -1.49.

As to AUGGUAGCGGAAGAAAUUC against TMEM205, the seed-corrected z-score was -2.26.

As for ACCAUUGUCAUUGCCUUGC against 1-Mar, the seed-corrected z-score is -1.24.

In the case of UAUGUUCAGCUCGCAUUUC against CMAS, the seed-corrected z-score is 0.259.

In the case of UUUUGAACCAGGGUAGUUC against GNA15, the seed-corrected z-score turned out to be 0.0907.

Consider UCGUUUACCAAACAGUUUC against BTK, for which the seed-corrected z-score was -0.0928.

With AUAAGAUACCUCUCUAUUC against NXPE1, the seed-corrected z-score was -3.1.

UUUCUUCACGUGGAUAGCC against GABRG2 yielded a seed-corrected z-score of 0.574.

The sequence AUAGUUCGGAUCACAAUGC against NPSR1 came in with a seed-corrected z-score of 0.18.

For the sequence AUCUGGUUUACGGUUAUUC against MEF2C, the seed-corrected z-score was -2.53.

The sequence UAUGCGUUUUGGAGAUUCC against PARP8 returned a seed-corrected z-score of -0.784.

In turn, UUAUGCUAAAAUCUACUCC against TNKS2 yielded a seed-corrected z-score of -1.04.

As for AUAUGACCUACUACCAUCC against LURAP1, the seed-corrected z-score stood at 0.3.

In turn, UUCUCCAUCAAAUUAGCCG against LIN52 registered a seed-corrected z-score of 0.578.

ACAGUUUCGAAGGCGAAUG against ABCB9 gave a seed-corrected z-score of -1.83.

Sequence UUUGGAUGUACGUGUAUAC against DYRK4 returned a seed-corrected z-score of 0.282.

For the sequence UCAAUAUCCAGACCUGGUG against SF3A1, the seed-corrected z-score is -2.88.

Turning to UCUGUUAAUGCUAUUCUCC against C2orf61, the seed-corrected z-score is 0.146.

Take AGCUGUAUCCAUUAGGGUG against NTSR2: the seed-corrected z-score is 0.216.

On to UCCGAUGACACCAAGAGCG against REEP5, for which the seed-corrected z-score stood at 0.932.

AACUGAACAUUUAUAGAGC against MTERF2 gave a seed-corrected z-score of 1.28.

AAGCGGGAUGAAGAAAUCC against GSX2 registered a seed-corrected z-score of 3.22.

UUAUGUACCUUGUUACAUU against CD72 had a seed-corrected z-score of -0.111.

In turn, UUGGUUGGAACUACUUACG against STARD9 showed a seed-corrected z-score of -3.22.

UAGACAUACAUUGAACUCC against SPINK6 registered a seed-corrected z-score of 1.21.

Sequence UUUGUUUGCACCAGUUGUC against OTUD1 came in with a seed-corrected z-score of 0.434.

Consider UGAAUGUCAAUGUCGUAUG against PCDHB1, for which the seed-corrected z-score was determined as -0.133.

For the sequence UAAGGUAAGAGCCUGUGCU against ZNF177, the seed-corrected z-score was 0.0512.

For UUGGAGAUAAGGGUUCUUG against MSTO1, the seed-corrected z-score was -2.21.

UCAUUGAAGUGCUUAGUGG against RASGRF1 registered a seed-corrected z-score of -0.277.

In turn, UCAGGCUCAACCACCAGCA against ESRRA gave a seed-corrected z-score of -1.16.

Take UCAGUGUUGGACUCCAUGC against NR2E3: the seed-corrected z-score is 0.652.

The sequence UCCUUUAGCACCUUCACCG against RAD23A had a seed-corrected z-score of -2.73.

With UUCUUUUAUUGCCUCGGGU against KISS1, the seed-corrected z-score worked out at 0.198.

In the case of UAAGCGAAUAGGAUGCGCU against YWHAEP5, the seed-corrected z-score was -1.53.

UACAGGUAAACAGGUCGUG against SKINT1L returned a seed-corrected z-score of -3.34.

In the case of UCUUCGGUCAUGAAUGAGG against TAT, the seed-corrected z-score was -0.586.

The sequence UGAACAUAAAUUCCAGCUC against CLEC2L came in with a seed-corrected z-score of 0.442.

Turning to AAAUGUGAACCUGUGCUUG against MTUS2-AS1, the seed-corrected z-score is 1.42.

Consider UUUGUAAGGUUGCUGAUCG against CLIP1, for which the seed-corrected z-score was 0.221.

For AAUCGGAUUUUGUUGAGUC against SOWAHC, the seed-corrected z-score was -0.193.

Sequence UAUUCACCCAGAACUGUUG against CYP24A1 came in with a seed-corrected z-score of 0.031.

Sequence AUAAGACUGACCUUGGUUG against TFCP2L1 displayed a seed-corrected z-score of -2.59.

As for UGUUCAAUCUUGGAGCUGG against LRRC8E, the seed-corrected z-score is 1.15.

Sequence UAACUCAUCAACUUUAUCG against CHMP4B displayed a seed-corrected z-score of -0.576.

As for UUAUAGUAUGCAGGAAUGG against FAM150B, the seed-corrected z-score was -1.67.

For ACUUUUUACCUCCUCAUUC against OR4E2, the seed-corrected z-score is 1.72.

With UUACGGACAUCCGAUCUUC against DPYS, the seed-corrected z-score is -0.0377.

GUUACAUACCUUUUUCUCU against GTF2H2B: the seed-corrected z-score was 0.209.

In turn, UGUGGUUGAAGAGGCUUGU against TMEM39B yielded a seed-corrected z-score of -2.3.

As to AACGAAGCAAGCAUGGUCC against LARP6, the seed-corrected z-score was -0.832.

As to ACUGCUUUGACAUCUGGGC against SNF8, the seed-corrected z-score was -0.699.

For the sequence UAUGUAGCAAAUCACAGUA against TMEM39A, the seed-corrected z-score was found to be 0.421.

Take AUGGUUCAAACAUAGGAUG against WNK1: the seed-corrected z-score is -2.09.

For AACCGAUUCAUGACCACCG against AQP5, the seed-corrected z-score was 0.51.

As to UACCCGGAAAAGUAAAUCC against ROBO2, the seed-corrected z-score amounted to 0.288.

Sequence UAGGUUUUCUUCGUUGUCC against MIR503HG returned a seed-corrected z-score of 0.872.

On to UACACUCUAAGAGCUCUUC against BCAT1, for which the seed-corrected z-score was 1.4.

UUGCUUUCGAGACCAGCUC against C11orf16: the seed-corrected z-score is -2.33.

The sequence AAUGGGUCUACCUUGUUGG against PSMC5 showed a seed-corrected z-score of -1.78.

The sequence UAGGAUUAAAUUAAUCCUC against GNE yielded a seed-corrected z-score of -0.0404.

Consider UUUGAUUCUACUUCAAAAC against CBX3P2, for which the seed-corrected z-score came out at 0.167.
